{
  "source": "PubChem BioAssay (NCI)",
  "note": "This is part of a sample that, as a whole, favours compounds with a hit. Of some 83,000 tested, about 20% had one in any assay.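 48-hour exposure, single concentration, 96-well plates; percent growth endpoint where 0 means no net growth. Active: below 10.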 The source made the active and inactive calls.",
  "data": [
    {"system": "MDA-MB-468 breast", "test": "NCI-60 one-dose screen, 48 h (100 = growth as untreated, 0 = no growth, -100 = all killed)", "details": "10 µM unless noted", "values": [
      {"smiles": "Nc1cc2c([nH]c[n+]2CC#CCCl)c(SCC#CCCl)n1", "growth": "-57.1% (active)"},
      {"smiles": "C=CCN1C=CC(=O)[C@H](O[Si](C)(C)C(C)(C)C)[C@@H]1/C=C/c1ccccc1", "growth": "-72.9% [100 µM] (active)"},
      {"smiles": "CCC(C)Nc1ccc(NC(C)CC)cc1", "note": "(stereo not drawn)", "growth": "8.07% (active)"}
    ]}
  ]
}
